Experimental data published in PubChem BioAssay.
Calls of active or inactive are those of the source. Rule as the data show it: active = inhibition above about 31%; inactive = the rest.

Assay: 384-well plate pilot, post-Golgi transport modulator project, inhibition of yeast transport mutant growth (AID 636)
Details: absorbance 615 nm, about 18 h, hits give high values

inhibition, inactive:
COC(=O)c1cnn2c(C(F)(F)F)cc(-c3ccco3)nc12 -4.61%
CCOC(=O)c1ccc(NC(=O)CCc2nc(-c3cccc(C)c3)no2)cc1 0.41%
COc1ccccc1C(=O)N1CCN=C1SCc1cccnc1 -3.65%
c1cncc(-c2nnc3sc(-c4ccco4)nn23)c1 -5.39%
CC1CN(c2nc(-c3ccccc3)nc3ccccc23)CC(C)O1 (stereo not given) -3.72%
O=C(NC1CCN(Cc2nnnn2CCc2ccccc2)CC1)c1ccccc1F 0.13%
O=S(=O)(c1ccc(OCC(O)CN2CCC(Cc3ccccc3)CC2)cc1)N1CCOCC1 (stereo not given) -6.45%
COc1ccc(C2N(C(=O)c3ccccc3)CCN2C(=O)c2ccccc2)cc1 -1.04%
CCSC1=NCN(CCCC(=O)O)CN1 0.13%
O=C(CCOc1ccccc1)NCc1ccccc1 4.03%
CCOC(=O)c1ccccc1NC(=O)c1cc2sccc2n1C 1.23%
C=CCn1c(SCC(=O)NC23CC4CC(CC(C4)C2)C3)nc(O)cc1=O -1.18%
O=C(OCc1ccc2c(c1)OCO2)c1ccc(S(=O)(=O)N2CCCCC2)cc1 -0.77%
COC(=O)N1CC(c2ccccc2)CC1=O (stereo not given) -9.04%
COc1ccc(C2=Nn3c(nnc3-c3ccccc3)SC2)cc1OC -4.47%
CCOc1ccc(Cl)cc1S(=O)(=O)N1CCCC1 -4.34%
Cn1c(SCCN2CCCCC2)nnc1-c1ccccc1Br -4.4%
O=C(COc1ccccc1)N1CCN(C(=O)c2cccc(F)c2)CC1 -8.11%
COc1ccc(CN2CC(C(=O)NCCCOC(C)C)CC2=O)cc1 (stereo not given) -2.11%
COC(=O)CSc1nc(C)c(C(C)=O)cc1C#N -0.93%
Cn1c(=O)c2c(nc(Br)n2CCSc2ncccn2)n(C)c1=O -1.87%
O=C(NCC(c1cccnc1)N1CCOCC1)c1cccs1 (stereo not given) -2.24%
O=C(CSc1nnnn1-c1ccc(Cl)cc1)NC(=O)Nc1ccc2c(c1)OCCO2 -6%
Cc1nc2sc(C(c3ccco3)N3CCN(c4ccccc4F)CC3)c(O)n2n1 (stereo not given) -6.27%
CC1CCCCC1NC(=O)CN1CCN(Cc2ccccc2Cl)C1=O (stereo not given) -4.68%
COc1ccc(-n2c(=O)[nH]cc(C(=O)Nc3ccc(NC(C)=O)cc3)c2=O)cc1 -3.78%
CCN(CC)CCN1C(=O)C(=O)/C(=C(/O)c2c(C)[nH]c(C(=O)OC)c2C)C1c1ccco1 (stereo not given) -4.8%
Cc1nc(N2CCc3ccccc32)[nH]c(=O)c1CCC(C)C -2.99%
C=COC(=O)CSc1snc(SCC(=O)OC)c1C#N -5.89%
COc1ccc2[nH]c(=O)c(CN(C(=O)c3ccncc3)C(C)C)cc2c1 -3.12%
Cc1ccc2cc3cc(C(=O)N4CC(C)CC(C)C4)oc3nc2c1 (stereo not given) -2.47%
O=C(C1CCN(c2nnnn2-c2ccccc2)CC1)N1CCN(c2ccccc2)CC1 -5.27%
CCCCSCCCNC(=O)CS(=O)Cc1nc(-c2cccc(C)c2)oc1C (stereo not given) -1.58%
Cc1cc(C)n(-c2nnc(C)n2/N=C/c2ccccc2F)n1 -7.07%
O=C(O)c1cc(-c2ccccc2Cl)n[nH]1 -2.34%
O=C1c2ccccc2C(=O)N1CC(O)Cn1nnc2ccccc21 (stereo not given) -3.07%
COCCN(C(=O)CCC(=O)Nc1ccccn1)C(C(=O)NC1CCCC1)c1ccc(OC)cc1 (stereo not given) 2.57%
CCOC(=O)c1ccccc1NC(=O)COC(=O)C1=COCCO1 -5.81%
Cc1ccc(-c2cc(C(=O)O)n[nH]2)o1 -3.01%
Cn1c(=O)c2c(nc(SCCCO)n2Cc2ccccc2Cl)n(C)c1=O -1.6%
